Source: PubChem BioAssay
An excerpt weighted towards active compounds, which were near 3.4% of everything screened.
FBW7 act = FBW7 E3 ligase activators, primary screen, biochemical, AlphaScreen, human | F-box/WD repeat-containing protein 7 (Homo sapiens), Q969H0 | AlphaScreen FBW7–phospho-cyclin E peptide binding, activator screen | hit rate 0.13% among 650,000 | normalized activity (activation), % at 26.1 µM; in the data active means normalized activity above about 1.9%;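 further: purified mutant Fbw7 with reduced substrate affinity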
TEAD-YAP block = TEAD-YAP interaction inhibition, primary screen, TEAD-YAP interaction inhibitor project, luminescence, HEK-TIYL cells | TEAD-Gal4/YAP UAS-luciferase luminescence | inhibition, % at 9.12 µM | hit rate 1.4% among 640,000 | AID 1259422, 2018; in the data active means inhibition above about 32%;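 further: 0% = median of test compound wells and 100% = reference inhibitor wells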
GPR151 activ = activators of human GPR151, primary screen, cell-based, PathHunter beta-arrestin, luminescence; PathHunter beta-arrestin GPR151 cells; activation, % at 11.2 µM; hit rate 1% among 650,000; in the data active means activation above about 4.9%;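 further: 0% = median of compound wells and 100% = cells with positive control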
MITF primary = MITF inhibitors, primary screen, biochemical, AlphaScreen, human | Microphthalmia-associated transcription factor (Homo sapiens), O75030 | AlphaScreen MITF homodimerization, bead proximity signal | inhibition, % at 2.6 µM | hit rate 0.91% among 650,000 | AID 1259374, 2018; in the data active means inhibition above about 50%;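 further: 0% = vehicle wells with protein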
Target sequence (O75030 whole entry, looked up): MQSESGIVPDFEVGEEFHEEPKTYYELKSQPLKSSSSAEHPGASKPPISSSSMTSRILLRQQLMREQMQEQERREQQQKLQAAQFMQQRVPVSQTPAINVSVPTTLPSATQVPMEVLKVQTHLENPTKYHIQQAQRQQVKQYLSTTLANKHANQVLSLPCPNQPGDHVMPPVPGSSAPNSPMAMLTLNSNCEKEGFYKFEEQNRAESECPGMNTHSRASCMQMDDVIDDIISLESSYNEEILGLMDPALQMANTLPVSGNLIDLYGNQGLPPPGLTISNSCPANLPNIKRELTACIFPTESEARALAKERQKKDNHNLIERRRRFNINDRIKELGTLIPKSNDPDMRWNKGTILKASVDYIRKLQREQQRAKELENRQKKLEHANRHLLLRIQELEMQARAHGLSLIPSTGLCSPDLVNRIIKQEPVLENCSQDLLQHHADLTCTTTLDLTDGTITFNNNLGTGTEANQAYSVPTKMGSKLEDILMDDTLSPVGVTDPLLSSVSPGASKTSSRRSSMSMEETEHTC
Active calls of the source: *; ! = not confirmed by another sample.

SMILES	FBW7 act	TEAD-YAP block	GPR151 activ	MITF primary
Cc1noc(C)c1-c1nc(NCCO)c2ncn(-c3ccsc3)c2n1	0	23	1	4
Cc1nc2ccc(C(=O)N3c4ccccc4CC3C)cc2s1 (configuration not stated)	0	42*	-1	17
CCOc1ccc(NSc2ccccc2[N+](=O)[O-])cc1	0	5	-1	22
Cc1ccsc1/C=N\NC(=O)c1n[nH]c2c1CCCC2	0	82*	-9	13
Cc1cccc(NC(=O)C2CCCN(S(=O)(=O)c3ccc4c(c3)oc(=O)n4C)C2)c1 (configuration not stated)	0	-11	1	0
COC(=O)c1ccc(C(=O)OC)c(NS(=O)(=O)c2cc(Cl)ccc2Cl)c1	0	1	1	-14
O=C(Nc1ccc2ncsc2c1)c1ccc2c(c1)OCCO2	0	86*	-8	3
Cc1ccc(-c2nc(-c3ccccn3)no2)cc1[N+](=O)[O-]	0	55*	-7	-2
COc1ccc(OC)c(N2C(=N)/C(=C(/O)c3ccccc3)C(c3ccc4c(c3)OCO4)C3=C2CC(C)(C)CC3=O)c1 (configuration not stated)	0	1	0	21
COCCNC(=O)c1ccccc1NC(=O)c1ccc(NS(C)(=O)=O)cc1	0	-2	-1	13
CC(C)c1ccc(NC(=O)CSc2nc3[nH]ncc3c(=O)n2-c2ccccc2)cc1	0	39*	4	3
CC(=O)c1cccc(-c2nc(NCCCN3CCCC3=O)c3ncn(CCN4CCCC4=O)c3n2)c1	0	0	-1	-7
Cc1onc(-c2ccccc2Cl)c1C(=O)NC12CC3CC(C1)CC(C(C)C)(C3)C2	0	-9	2	-1
Cc1cnc(Nc2ccncc2)nc1NCc1ccccc1	0	40*	1	21
C/C(=N\NC(=O)C1COc2ccccc2O1)c1ccc(Br)cc1 (configuration not stated)	1	38*	-1	-1
c1ccc(CNc2ccnc(-c3ccccc3)n2)cc1	0	-11	0	-8
CC(=O)N(C1=C(N(C)C)C(=O)c2ccccc2C1=O)c1cccc(Cl)c1	-1	93*	-5	24
O=C(O)c1cccc(NC(=S)N/N=C/c2cccc(O)c2)c1	0	15	1	8
Cc1cc(Nc2ccccc2)nc(Nc2ccc(N3CCOCC3)cc2)n1	0	35*	4	13
CCOC(=O)C1CCN(Cc2ccc(F)cc2)CC1	0	10	0	19
O=c1cc2oc3cc(O)c(O)cc3c(-c3ccc([N+](=O)[O-])cc3)c-2cc1O	-2	7	0	97*
Oc1ccc(CCNc2ccnc(Nc3ccncc3)n2)cc1	0	75*	-1	-18
CC(C)C(=O)N1CCN(c2cccc(Cl)c2)CC1	0	6	-1	2
Cc1ccc(-c2nc3cc(NC(=O)c4cccnc4)ccc3o2)cc1Cl	0	-5	2	8
Cc1ccc(Cl)cc1NC(=O)CSc1nc2ccccc2[nH]1	0	-8	1	3
SMILES	FBW7 act	TEAD-YAP block	GPR151 activ	MITF primary
CCN(CC)c1ccc2cc(C(=O)Nc3c(F)cccc3F)c(=O)oc2c1	0	-9	2	-4
O=C(CSc1nc(Nc2ccc(F)cc2)c2ccccc2n1)NCc1ccccc1	0	9	1	13
NC1=NC(=O)C(CC(=O)Nc2ccc(NC(=O)CC3SC(N)=NC3=O)cc2)S1 (configuration not stated)	0	4	0	55*
CC(=O)NC(c1ccc(F)cc1)c1ccc2cccnc2c1O (configuration not stated)	-2	85*	-1	44
COc1cccc(C(=O)Nc2ccc3c(c2)OCCO3)c1	0	79*	-10	13
c1cc2[nH]snc2c2nc(C3CC3)nc12	0	38*	-1	18
